A short description of assay [1]: qHTS assay for small molecule agonists of the p53 signaling pathway - cell viability (AID 651633; calls by dose curve;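 further: p53RE-bla HCT reporter cells with a stable beta-lactamase p53 reporter; series mostly up to about 83 µM; nearly all actives have a fitted effect of over 30% in size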). The procedure, abridged: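 p53RE-bla cells, seeded at 4,000 per well and rested 5 h at 37 C/5% CO2, received compounds in DMSO for 16 h at 37 C. CellTiter-Glo was then added, and luminescence was read after 30 min at room temperature to gauge cytotoxicity.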
Background: qHTS replaces the single test concentration by a dilution series.

Assay [2] can be described thus: qHTS assay for small molecules that induce genotoxicity in human embryonic kidney cells expressing luciferase-tagged ATAD5 - cell viability (AID 651634; calls by dose curve; further: nearly all actives have a fitted effect of over 25% in size). The procedure, abridged:
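HEK293T cells carrying luciferase-tagged ATAD5, 2,000 cells/well, exposed to compound for 15.5 hr at 37C. Viability read as live-cell protease activity by CellTiter-Fluor fluorescence after 30 min at 37C.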

A short description of assay [3]: qHTS assay for small molecule disruptors of the mitochondrial membrane potential - cell viability (AID 720634; calls by dose curve;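 further: human HepG2 liver cancer cells; series mostly up to about 83 µM; nearly all actives have a fitted effect of over 20% in size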). The method, boiled down: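 HepG2 cells, 2,000 per well, attached overnight, then treated 1 hr at 37 C, 5% CO2. Viability read as ATP by CellTiter-Glo luminescence after 30 min at room temperature. Read in the same wells as the m-MPI membrane-potential dye assay.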

Assay [4] is described as follows: qHTS assay for small molecule disruptors of the mitochondrial membrane potential (AID 720635). Further: potency means the concentration at half of the fitted maximal effect. The procedure, abridged:
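HepG2 cells (2,000/well) attached overnight at 37C, then took compound for 1 hr at 37C, 5% CO2. Mito-MPS dye was added for 30 min; fluorescence was read at 490/535 nm (monomers) and 540/590 nm (aggregates).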

Assay [5] can be described thus: qHTS assay to test for compound auto fluorescence at 590 nm (red) in HepG2 cells (AID 720674). The procedure, abridged: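 Compound auto-fluorescence is scored relative to Rose Bengal sodium, measured at 540/590 nm in live HepG2 cultures after 1 hr compound contact (37 C, 5% CO2).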
Assay [6] in a line: qHTS assay to test for compound auto fluorescence at 535 nm (green) in HepG2 cells (AID 720675).
A short description of assay [7]: qHTS assay to test for compound auto fluorescence at 460 nm (blue) in HEK293 cells (AID 720678). The procedure, abridged: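 Triamterene serves as the blue fluorophore standard. Compound signal at 405/460 nm is read in HEK293 wells (2,000 cells, 10% dialyzed FBS) after overnight treatment at 37C.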
The nature of assay [8]: qHTS assay to test for compound auto fluorescence at 590 nm (red) in HEK293 cells (AID 720679). The procedure, abridged: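 We plated HEK293 cells in 10% dialyzed FBS medium, let them adhere for 4-5 hr, then added 23 nL compound. Overnight at 37C and 5% CO2 preceded fluorescence measurement at 540/590nm.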
Assay [9] is described as follows: qHTS assay to test for compound auto fluorescence at 535 nm (green) in HEK293 cells (AID 720680).
Assay [10] in a line: qHTS assay to test for compound auto fluorescence at 460 nm (blue) in HEK293 cell free culture (AID 720681). The method, boiled down:
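Test compounds were pinned into cell-free culture medium (DMEM with 10% FBS) and fluorescence was read directly at Ex/Em 405/460 nm. Signals were expressed as fluorescence equivalents of triamterene, with DMSO vehicle as control.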

Assay [11] is described as follows: qHTS assay to test for compound auto fluorescence at 535 nm (green) in HEK293 cell free culture (AID 720682). The procedure, abridged: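 No cells present: wells hold DMEM supplemented with 10% FBS, into which compound or vehicle is pinned. Green emission is then recorded (485 nm excitation, 535 nm emission) and scaled to fluorescein.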
Assay [12] is described as follows: qHTS assay to test for compound auto fluorescence at 590 nm (red) in HEK293 cell free culture (AID 720683). The method, boiled down:
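Tox21 10K library compounds were pinned into cell-free DMEM with 10% FBS and fluorescence was read at excitation 540 nm. Activity is expressed as Rose Bengal sodium equivalency.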

Assay [13] is described as follows: qHTS assay to test for compound auto fluorescence at 590 nm (red) in HepG2 cell free culture (AID 720684). The method, boiled down:
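Red fluorescence (540 nm excitation, 590 nm emission) was measured after compound transfer into cell-free MEM supplemented with 10% FBS. Values are equivalencies against Rose Bengal sodium.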

Assay [14] can be described thus: qHTS assay to test for compound auto fluorescence at 460 nm (blue) in HepG2 cell free culture (AID 720685). The method, boiled down: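 Compound (23 nL) or DMSO pinned into cell-free MEM with 10% FBS; blue fluorescence read at 405/460 nm excitation/emission, expressed as auto-fluorescence equivalency to triamterene.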
Assay [15] addresses Glucocorticoid receptor (Homo sapiens) (UniProt P04150). Put plainly: qHTS assay to identify small molecule agonists of the glucocorticoid receptor (GR) signaling pathway (AID 720691; active means well fitted activation curve with a large enough effect in the signal ratio in the repeat runs, not every such curve was filed as active; the % refers to the signal ratio). The procedure, abridged: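 GR-bla HeLa cells carrying a GRE-driven beta-lactamase reporter, exposed to compounds for 18 h at 37 C. Reporter activation read as fluorescence after 2 h with LiveBLAzer B/G FRET substrate at room temperature.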

For assay [16] the target is unchanged. Put plainly: qHTS assay to identify small molecule antagonists of the glucocorticoid receptor (GR) signaling pathway (AID 720692; active means well fitted inhibition curve with a large enough effect in the signal ratio in the repeat runs, not every such curve was filed as active; the % refers to the signal ratio). The method, boiled down: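 GR-bla HeLa cells carrying a GRE-driven beta-lactamase reporter received compound after 4 h plating, then dexamethasone (5 nM final). After 18 h at 37C, the FRET substrate was loaded for 2 h at room temperature and fluorescence read.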

A short description of assay [17]: qHTS assay for small molecule agonists of the p53 signaling pathway (AID 651631; calls by dose curve; further: nearly all actives have a fitted effect of over 15% in size). The method, boiled down:
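Agonist mode screen using a stably integrated beta-lactamase gene under p53 response elements in HCT-116 cells. Compound exposure lasts 16 h at 37 °C; fluorescence intensity is measured following 2 h FRET substrate loading.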

Assay [18] in a line: qHTS assay to test for compound auto fluorescence at 535 nm (green) in HepG2 cell free culture (AID 720686).
Assay [19] can be described thus: qHTS assay to test for compound auto fluorescence at 460 nm (blue) in HepG2 cells (AID 720687). The procedure, abridged:
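Cells (2,000/well in MEM with 10% FBS) attached overnight at 37 C, then were exposed to compound or DMSO for 1 hr at 37 C, 5% CO2. Fluorescence read at Ex/Em 405/460 nm, expressed as triamterene-equivalent signal.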

A short description of assay [20]: qHTS assay for small molecules that induce genotoxicity in human embryonic kidney cells expressing luciferase-tagged ATAD5 (AID 651632). Further: nearly all actives have a fitted effect of over 15% in size. The procedure, abridged: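 HEK293T cells carrying luciferase-tagged ATAD5 were given compound or DMSO vehicle and incubated 16 hr at 37C, 5% CO2. Luciferase activity was read after 30 min at room temperature with Amplite; a rise signals genotoxic stress.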

Where “and” joins values, the source holds several entries; their conditions need not be identical. Identical values can stand only once. Inconclusive results are not listed. Calls of active or inactive are those of the source. Unless noted, the call rests on the fitted dose curve; in most records, active means well fitted curve in the direction sought with a large enough effect in the repeat runs; inconclusive means weak or mixed curves; inactive means no such curve, though single readings can be large; an effect the other way counts as inactive or inconclusive.

Sequence of Glucocorticoid receptor (Homo sapiens) (P04150 whole entry, looked up): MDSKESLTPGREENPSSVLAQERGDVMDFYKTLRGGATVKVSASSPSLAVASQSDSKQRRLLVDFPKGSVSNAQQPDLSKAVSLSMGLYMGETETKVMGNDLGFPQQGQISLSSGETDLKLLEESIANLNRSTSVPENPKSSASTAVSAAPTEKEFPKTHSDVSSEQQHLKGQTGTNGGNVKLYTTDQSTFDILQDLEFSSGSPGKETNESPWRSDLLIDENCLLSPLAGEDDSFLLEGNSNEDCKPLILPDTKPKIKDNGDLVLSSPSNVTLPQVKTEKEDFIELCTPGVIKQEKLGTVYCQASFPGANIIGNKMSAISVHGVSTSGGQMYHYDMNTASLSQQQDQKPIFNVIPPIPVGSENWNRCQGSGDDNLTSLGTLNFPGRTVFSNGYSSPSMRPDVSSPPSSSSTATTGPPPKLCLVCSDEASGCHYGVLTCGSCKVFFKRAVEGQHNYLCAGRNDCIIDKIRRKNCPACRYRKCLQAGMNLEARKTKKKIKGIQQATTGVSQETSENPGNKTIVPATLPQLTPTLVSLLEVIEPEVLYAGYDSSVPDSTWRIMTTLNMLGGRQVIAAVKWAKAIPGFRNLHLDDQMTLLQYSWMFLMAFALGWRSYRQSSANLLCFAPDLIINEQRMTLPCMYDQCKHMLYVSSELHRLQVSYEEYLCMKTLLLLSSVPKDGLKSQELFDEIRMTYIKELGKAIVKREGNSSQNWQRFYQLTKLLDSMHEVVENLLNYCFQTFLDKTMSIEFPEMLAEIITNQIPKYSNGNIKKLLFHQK

For the compound `OC(Cn1cncn1)(Cn1cncn1)c1ccc(F)cc1F`, the Potency result in assay [1], in assay [2], in assay [3], in [4] and in assay [15] was “inactive” throughout. Besides, the compound was called inactive in [5], in assay [6], in assay [7], in [8], in [9] and in assay [10]. The call in assay [11], in assay [12], in [13], in [14] and in assay [16] was inactive.
As to `Cc1cn([C@H]2C[C@H](N=[N+]=[N-])[C@@H](CO)O2)c(=O)[nH]c1=O`, the Potency result in assay [17], in assay [1], in assay [3], in assay [4] and in assay [15] was “inactive” each time. Further, the compound was classed as inactive in [5], in assay [6], in assay [7], in assay [8], in assay [9] and in assay [10]. Besides, the compound was called inactive in assay [11], in assay [12], in assay [13], in [14] and in assay [16].
For the compound `N=C(N)c1ccc(OCCCCCOc2ccc(C(=N)N)cc2)cc1`, the Potency entry in [1], in [2], in assay [3] and in assay [15] was “inactive” in each case. In addition, the compound was classed as inactive in assay [5], in assay [6], in [7], in assay [8], in assay [9] and in assay [10]. Also, the result in assay [11], in assay [12], in [13], in [14] and in assay [18] was inactive.
As for `COc1c2occc2cc2ccc(=O)oc12`, the Potency entry in assay [17], in assay [1], in assay [3] and in [15] was “inactive” in each case. In addition, the compound was called inactive in assay [5], in assay [6], in assay [7], in [8], in assay [9] and in assay [10]. Moreover, the compound was called inactive in assay [11], in assay [12], in assay [13], in assay [14], in assay [19] and in [16].
In the case of `CC(C)[C@@H]1CC[C@@H](C)C[C@H]1O`, the Potency entry in assay [1], in assay [2], in assay [3] and in assay [4] was “inactive” throughout. For the same compound, the compound was classed as inactive in assay [5], in [6], in assay [7], in [8], in assay [9] and in assay [10]. Besides, the call in assay [11], in assay [12], in [13], in [14] and in assay [19] was inactive.
For the compound `O=C(O)C(=O)O`, the Potency entry in assay [20], in assay [1], in assay [2], in assay [3], in [4] and in [15] was “inactive” throughout. Also, the outcome in [5], in assay [6], in [7], in assay [8], in assay [9] and in assay [10] was inactive. Besides, the call in [11], in [12], in [13], in assay [14] and in [16] was inactive.
On to `O=C1CN(/N=C/c2ccc([N+](=O)[O-])o2)C(=O)N1`, for which the Potency result in assay [17], in assay [1], in [3] and in assay [15] was “inactive” each time. Also, the Potency in assay [4] is 21.1 µM (active) and 21.6 µM (active) and 21.7 µM (active). For the same compound, the compound was called inactive in assay [5], in [6], in assay [7], in [8], in assay [9] and in assay [10]. The call in assay [11], in [12], in [13], in assay [14], in assay [18] and in assay [19] was inactive. In addition, the outcome in assay [16] was inactive.
On to `O=C(c1ccccc1)c1ccccc1`, for which the Potency entry in [17], in assay [1], in [3] and in assay [15] was “inactive” each time. In addition, the outcome in assay [5], in assay [6], in [7], in assay [8], in assay [9] and in assay [10] was inactive. Also, the result in assay [11], in [12], in [13], in assay [14], in assay [19] and in assay [16] was inactive.
Turning to `CCCC(CCC)C(=O)O`, the Potency entry in assay [2], in [3], in [4] and in [15] was “inactive” each time. Also, the outcome in assay [5], in [6], in [7], in assay [8], in [9] and in assay [10] was inactive. The outcome in [11], in [12], in assay [13], in assay [14] and in [16] was inactive.

For the origin of these results see PubChem BioAssay (Tox21).
